For 7 compounds, outcome and AC50 results are on record in PubChem BioAssay (EPA / NIEHS).

Read-out in assay [1]: Interleukin-1 alpha (IL1a), IL1A (gene 3552)
The assay can be described thus: BSK_LPS_IL1a: BioMAP Diversity Plus: LPS Assay for Interleukin-1 alpha (IL1a) Biomarker Activity (AID 2283080). The note with it: primary human HUVEC with PBMC; actives raise or lower the signal. In a few lines:
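Primary human HUVEC and PBMC co-culture stimulated with LPS is dosed and harvested at 24 h. Both increases and decreases in ELISA-measured IL-1a are scored relative to DMSO.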

Read-out in assay [2]: Monocyte Chemoattractant Protein-1 (MCP1), CCL2 (gene 6347)
The assay can be described thus: BSK_LPS_MCP1: BioMAP Diversity Plus: LPS Assay for Monocyte Chemoattractant Protein-1 (MCP1) Biomarker Activity (AID 2283081). Conditions: primary human HUVEC with PBMC; actives raise or lower the signal. The gist of the method:
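Values derive from bidirectional fitting against DMSO of ELISA-measured MCP-1 in a human primary endothelial and mononuclear cell co-culture, 24 h after chemical addition under LPS activation.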

Assay [3] is described as follows: BSK_LPS_PGE2: BioMAP Diversity Plus: LPS Assay for Prostaglandin E2 (PGE2) Biomarker Activity (AID 2283082).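 As to AC50: secreted prostaglandin E2 measured by ELISA in LPS-stimulated co-culture.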 The note with it: primary human HUVEC with PBMC; actives raise or lower the signal. The gist of the method:
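HUVEC plus human PBMC co-culture stimulated with LPS; secreted PGE2 quantified by ELISA 24 h after chemical dosing. Activity fitted bidirectionally against DMSO baseline; parallel SRB staining (0.1% SRB after 10% TCA fixation, 560 nm) flags overt cytotoxicity.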

Read-out in assay [4]: Macrophage colony-stimulating factor (MCSF), CSF1 (gene 1435)
In words: BSK_LPS_MCSF: BioMAP Diversity Plus: LPS Assay for Macrophage colony-stimulating factor (MCSF) Biomarker Activity (AID 2283083). Conditions: primary human HUVEC with PBMC; actives raise or lower the signal. The gist of the method: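 Bidirectional fit versus DMSO of ELISA-measured M-CSF in co-cultured human umbilical vein endothelial cells and PBMC, sampled 24 h after dosing.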

Read-out in assay [5]: Tissue Factor, F3 (gene 2152)
The assay can be described thus: BSK_LPS_TissueFactor: BioMAP Diversity Plus: LPS Assay for Tissue Factor Biomarker Activity (AID 2283084). Conditions: primary human HUVEC with PBMC; actives raise or lower the signal. In a few lines: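 Read-out: CD142 ELISA, 24 h. System: LPS-driven human endothelial/PBMC co-culture. Analysis: up- or down-signal fitted against DMSO.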

Read-out in assay [6]: Tumor necrosis factor (Homo sapiens) (UniProt P01375)
In words: BSK_LPS_TNFa: BioMAP Diversity Plus: LPS Assay for Tumour Necrosis Factor alpha (TNFa) Biomarker Activity (AID 2283085). Conditions: primary human HUVEC with PBMC; actives raise or lower the signal. In a few lines: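 Human umbilical vein endothelial cells co-cultured with PBMC and stimulated with LPS. TNFa was measured by ELISA 24 h after chemical dosing, fitted bidirectionally relative to DMSO.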

Read-out in assay [7]: Vascular cell adhesion molecule 1 (VCAM1), VCAM1 (gene 7412)
In words: BSK_LPS_VCAM1: BioMAP Diversity Plus: LPS Assay for Vascular cell adhesion molecule 1 (VCAM1) Biomarker Activity (AID 2283086). Conditions: primary human HUVEC with PBMC; actives raise or lower the signal. The gist of the method:
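Human umbilical vein endothelial cells co-cultured with PBMC and stimulated with LPS; VCAM-1 measured by ELISA 24 h after dosing. Bidirectional curve fitting against DMSO baseline; cytotoxicity tracked in parallel by SRB total-protein staining.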

Read-out in a further assay: CD38, CD38 (gene 952)
In words: BSK_SAg_CD38: BioMAP Diversity Plus: SAg Assay for CD38 Biomarker Activity (AID 2283087). Conditions: primary human HUVEC with PBMC; actives raise or lower the signal. The gist of the method:
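Human HUVEC plus PBMC co-culture stimulated with superantigen; CD38 measured by ELISA 24 h after chemical dosing. Fluorescence read-out, bidirectional fit against DMSO; cytotoxicity tracked in parallel by SRB and Alamar Blue.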

Read-out in the next assay: CD40, CD40 (gene 958)
The assay can be described thus: BSK_SAg_CD40: BioMAP Diversity Plus: SAg Assay for CD40 Biomarker Activity (AID 2283088). The note with it: primary human HUVEC with PBMC; actives raise or lower the signal. In a few lines:
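Endpoint derived by fitting increases or decreases versus DMSO controls. CD40 is detected by fluorescence ELISA in a human vascular co-culture of endothelium and PBMC at 24 h.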

Read-out in a further assay: CD69, CD69 (gene 969)
In words: BSK_SAg_CD69: BioMAP Diversity Plus: SAg Assay for CD69 Biomarker Activity (AID 2283089). The note with it: primary human HUVEC with PBMC; actives raise or lower the signal. The gist of the method:
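ELISA, fluorescence read-out: CD69 on human umbilical vein endothelial cell + PBMC co-culture, 24 h post-dosing. Gain or loss of signal fitted bidirectionally against DMSO baseline.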

Read-out in assay [8]: Monocyte Chemoattractant Protein-1 (MCP1), CCL2 (gene 6347)
The assay can be described thus: BSK_SAg_MCP1: BioMAP Diversity Plus: SAg Assay for Monocyte Chemoattractant Protein-1 (MCP1) Biomarker Activity (AID 2283090). Conditions: primary human HUVEC with PBMC; actives raise or lower the signal. In a few lines: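 MCP-1 levels in the endothelial–PBMC SAg co-culture were quantified by ELISA at 24 h post-dosing; both increases and decreases versus DMSO scored. Cytotoxicity monitored by SRB total protein in parallel cultures.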

Read-out in assay [9]: E-selectin (Homo sapiens) (UniProt P16581)
In words: BSK_SAg_Eselectin: BioMAP Diversity Plus: SAg Assay for Eselectin Biomarker Activity (AID 2283091). Conditions: primary human HUVEC with PBMC; actives raise or lower the signal. The gist of the method: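 Endpoint values derive from bidirectional fitting relative to DMSO, using ELISA-measured E-selectin in a human vascular co-culture (umbilical vein endothelium plus PBMC) sampled 24 h after dosing.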

Read-out in assay [10]: Monokine induced gamma interferon (MIG), CXCL9 (gene 4283)
The assay can be described thus: BSK_SAg_MIG: BioMAP Diversity Plus: SAg Assay for Monokine induced gamma interferon (MIG) Biomarker Activity (AID 2283092). The note with it: primary human HUVEC with PBMC; actives raise or lower the signal. The gist of the method: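 ELISA readout of MIG/CXCL9; primary human umbilical vein endothelial cells co-cultured with peripheral blood mononuclear cells; 24 h post-dose; gain/loss fit vs DMSO baseline.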

The nature of assay [11]: BSK_SAg_PBMCCytotoxicity: PBMC Cytotoxicity Assessment in the BioMAP Diversity Plus: SAg Assay (AID 2283093).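 Also: PBMC viability measured as Alamar Blue reduction fluorescence at 546/580 nm; fitted both ways against DMSO so a hit may be loss or gain of signal.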 Conditions: primary human HUVEC with PBMC. The gist of the method:
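Human umbilical vein endothelial cells co-cultured with PBMC; PBMC (75,000/well) pre-treated with compound 1 h, then activated with SEB and TSST-1 (20 ng/mL final each) for 90 h. Alamar Blue added 6 h, fluorescence 546/580 nm; bidirectional fit versus DMSO.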

Read-out in assay [12]: Interleukin-8 (IL8), CXCL8 (gene 3576)
The assay can be described thus: BSK_SAg_IL8: BioMAP Diversity Plus: SAg Assay for Interleukin-8 (IL8) Biomarker Activity (AID 2283094). Conditions: primary human HUVEC with PBMC; actives raise or lower the signal. In a few lines: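 Human umbilical vein endothelial cells co-cultured with PBMC, stimulated with superantigen; IL-8 measured by ELISA 24 h after chemical dosing. Bidirectional fitting versus DMSO; SRB staining in parallel cultures tracks cytotoxicity.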

A short description of assay [13]: BSK_SAg_Proliferation: Cell Proliferation Assessment in the BioMAP Diversity Plus: SAg Assay (AID 2283095). The note with it: primary human HUVEC with PBMC. In a few lines: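 Human umbilical vein endothelial cells co-cultured with PBMC; sulforhodamine B total-protein staining (0.1% SRB after 10% TCA fixation, absorbance 560 nm) at 96 h in sub-confluent culture. Fitted bidirectionally against DMSO.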

The nature of assay [14]: BSK_SAg_SRB: Viability Assessment in the BioMAP Diversity Plus: SAg Assay (AID 2283096).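 Also: cells read one day after compound addition; hits may be either gain or loss of signal compared with DMSO.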 Conditions: primary human HUVEC with PBMC. In a few lines: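 Endothelial/PBMC primary human co-culture; compound 24 h; fix 10% TCA, stain 0.1% SRB, A560; protein content as cytotoxicity proxy; bidirectional curve fit, DMSO = baseline.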
Assay [15] deals with Cytochrome P450 3A4 (Homo sapiens) (UniProt P08684). In words: NVS_ADME_hCYP3A4: NovaScreen (NVS) CYP450-related Enzyme Activity (ADME) Assay for human CYP3A4 (AID 2283110; active = hit-call score of the fitted dose curve at least 0.9, where 1 is the maximum). The gist of the method: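 Cell-free assay using insect-cell-expressed human CYP3A4 with a fluorogenic substrate; fluorescence intensity was read 0.33 hour after dosing. Loss of signal relative to acetonitrile vehicle indicated inhibition. Primary single-concentration screen at 10 uM, in duplicate, then concentration series.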
Sequence of Cytochrome P450 3A4 (Homo sapiens) (P08684 whole entry, looked up): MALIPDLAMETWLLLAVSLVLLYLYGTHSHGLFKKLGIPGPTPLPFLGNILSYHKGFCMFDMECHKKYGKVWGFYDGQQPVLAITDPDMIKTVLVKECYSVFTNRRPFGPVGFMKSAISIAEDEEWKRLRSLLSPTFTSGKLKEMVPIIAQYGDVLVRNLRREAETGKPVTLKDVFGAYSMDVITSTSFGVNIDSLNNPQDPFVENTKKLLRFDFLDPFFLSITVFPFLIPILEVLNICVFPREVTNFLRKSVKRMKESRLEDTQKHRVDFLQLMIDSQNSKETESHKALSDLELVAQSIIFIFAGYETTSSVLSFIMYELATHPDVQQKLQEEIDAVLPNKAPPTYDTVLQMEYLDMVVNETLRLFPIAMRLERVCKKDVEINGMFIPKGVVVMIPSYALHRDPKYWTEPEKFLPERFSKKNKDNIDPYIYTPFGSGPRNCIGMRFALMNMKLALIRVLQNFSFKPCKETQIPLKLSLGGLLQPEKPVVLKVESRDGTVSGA

Records with an inconclusive call do not appear. Active and inactive are the calls of the source. The calls were made as follows, unless noted: active = hit-call score of the fitted dose curve at least 0.9, where 1 is the maximum; inactive = score below 0.9.

Sequence of Tumor necrosis factor (Homo sapiens) (P01375 whole entry, looked up): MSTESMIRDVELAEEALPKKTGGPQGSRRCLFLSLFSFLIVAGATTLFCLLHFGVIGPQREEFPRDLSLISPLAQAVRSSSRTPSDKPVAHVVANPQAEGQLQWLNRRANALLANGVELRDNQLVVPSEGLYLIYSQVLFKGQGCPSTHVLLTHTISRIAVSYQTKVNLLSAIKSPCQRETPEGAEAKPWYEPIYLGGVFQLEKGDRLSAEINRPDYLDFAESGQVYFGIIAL
Sequence of E-selectin (Homo sapiens) (P16581 whole entry, looked up): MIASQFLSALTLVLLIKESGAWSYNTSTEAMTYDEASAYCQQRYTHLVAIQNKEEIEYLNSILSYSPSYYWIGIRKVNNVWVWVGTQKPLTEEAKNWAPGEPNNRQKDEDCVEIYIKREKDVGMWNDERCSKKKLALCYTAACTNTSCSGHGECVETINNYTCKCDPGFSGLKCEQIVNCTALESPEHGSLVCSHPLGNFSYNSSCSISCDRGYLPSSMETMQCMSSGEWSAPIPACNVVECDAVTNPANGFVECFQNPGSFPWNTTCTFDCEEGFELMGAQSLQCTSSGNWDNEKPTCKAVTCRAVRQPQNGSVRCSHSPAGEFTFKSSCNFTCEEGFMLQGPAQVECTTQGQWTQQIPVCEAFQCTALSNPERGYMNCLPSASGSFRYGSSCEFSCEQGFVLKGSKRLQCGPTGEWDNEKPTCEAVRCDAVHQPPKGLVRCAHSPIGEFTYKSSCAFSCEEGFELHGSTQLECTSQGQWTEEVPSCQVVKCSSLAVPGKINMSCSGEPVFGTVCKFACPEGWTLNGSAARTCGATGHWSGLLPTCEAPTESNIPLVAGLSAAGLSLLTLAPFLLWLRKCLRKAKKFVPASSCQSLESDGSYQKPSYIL

Turning to `O=S(=O)(O)C(F)(F)C(F)(F)C(F)(F)C(F)(F)C(F)(F)C(F)(F)C(F)(F)F`, the result in assay [1], in [2], in assay [3], in [4], in [5] and in assay [6] was inactive. Besides, the outcome in assay [7] is “inactive”; with CD38, CD38 (gene 952), “inactive”; in the assay with CD40, CD40 (gene 958), “inactive”; in the assay with CD69, CD69 (gene 969), “inactive”; in [8], “inactive”; in [9], “inactive”. Further, the result in assay [10], in assay [11], in assay [12], in assay [13] and in [14] was inactive.
Take `FC(F)(F)C(F)(F)C(F)(F)N(C(F)(F)C(F)(F)C(F)(F)F)C(F)(F)C(F)(F)C(F)(F)F`: the outcome in [1], in assay [2], in assay [3], in assay [4], in assay [5] and in assay [6] was inactive. For the same compound, the outcome in assay [7] was “inactive”; in the assay with CD38, CD38 (gene 952), “inactive”; in the assay with CD40, CD40 (gene 958) it was “inactive”; with CD69, CD69 (gene 969), “inactive”; in assay [8] it was “inactive”; in assay [9] it was “inactive”. The outcome in assay [10], in [11], in assay [12], in assay [13] and in assay [14] was inactive.
As a reminder, the AC50 is the concentration at which the activity in the assay is half-maximal. For the compound `CCN(CC)c1ccc2c(C)cc(=O)oc2c1`, the result in assay [1], in [2], in [4], in assay [5], in [6] and in assay [7] was inactive. The outcome with CD38, CD38 (gene 952) was “inactive”; in the assay with CD40, CD40 (gene 958), “inactive”; with CD69, CD69 (gene 969), “inactive”; in assay [8] it was “inactive”; in [9], “inactive”; in [10], “inactive”. For the same compound, the result in assay [11], in [12], in assay [13], in [14] and in assay [15] was inactive. Also, the AC50 in assay [3] is 6.52 µM (active).
Take `O=C(O)C(F)(F)C(F)(F)C(F)(F)F`: the outcome in assay [1], in assay [2], in assay [3], in assay [4], in assay [5] and in assay [6] was inactive. The outcome in [7] was “inactive”; with CD38, CD38 (gene 952), “inactive”; with CD40, CD40 (gene 958) it was “inactive”; in the assay with CD69, CD69 (gene 969), “inactive”; in [8], “inactive”; in assay [9] it was “inactive”. In addition, the outcome in [10], in assay [11], in assay [12], in assay [13] and in assay [14] was inactive.
`CS(C)(=O)=O`: the result in assay [1], in assay [2], in assay [3], in assay [4], in assay [5] and in assay [6] was inactive. The outcome in assay [7] was “inactive”; in the assay with CD38, CD38 (gene 952), “inactive”; in the assay with CD40, CD40 (gene 958), “inactive”; with CD69, CD69 (gene 969), “inactive”; in assay [8], “inactive”; in assay [9], “inactive”. Moreover, the outcome in assay [10], in assay [11], in assay [12], in assay [13] and in [14] was inactive.
For the compound `O=S(=O)(OCCOC(F)(F)F)C(F)(F)F`, the result in [1], in assay [2], in assay [3], in assay [4], in assay [5] and in assay [6] was inactive. The outcome is “inactive” in assay [7]; “inactive” with CD38, CD38 (gene 952); “inactive” with CD40, CD40 (gene 958); “inactive” in the assay with CD69, CD69 (gene 969); “inactive” in [8]; “inactive” in assay [9]. Further, the outcome in assay [10], in assay [11], in assay [12], in [13] and in assay [14] was inactive.
Take `C=CC/C=C/C/C=C/C/C=C/C`: the result in assay [1], in assay [2], in [3], in assay [4], in assay [5] and in assay [7] was inactive. Moreover, the outcome in the assay with CD38, CD38 (gene 952) is “inactive”; with CD40, CD40 (gene 958), “inactive”; with CD69, CD69 (gene 969) it was “inactive”; in assay [8] it was “inactive”; in [9], “inactive”; in assay [10], “inactive”. The outcome in [11], in assay [12], in [13] and in [14] was inactive. In addition, in assay [6], the AC50 is 0.628 µM (active).
